Tau ThT inhib: qHTS for Inhibitors of Tau Fibril Formation, Thioflavin T Binding; recombinant tau K18 P301L, heparin-induced fibrillization, ThT fluorescence; 270,000 compounds, 2.1% hits; Microtubule-associated protein tau (Homo sapiens), P10636; Potency, µM (highest dose often 57.4 µM), hits mostly inhibitors; AID 1460, 2008; further: nearly all actives have a fitted effect of over 55% in size
Target sequence (P10636 561-689 P618L limits assumed): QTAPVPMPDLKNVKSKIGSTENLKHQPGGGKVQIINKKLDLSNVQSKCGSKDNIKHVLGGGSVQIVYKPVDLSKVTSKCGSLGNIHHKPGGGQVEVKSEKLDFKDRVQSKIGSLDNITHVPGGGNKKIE
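Aggregation was driven by heparin (20 uM final) acting on recombinant tau […] bearing P301L in 100 mM sodium acetate pH 7; fibrils were detected with Thioflavin T.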
Tau fluor counter: Counterscreen qHTS for Inhibitors of Tau Fibril Formation, Fluorescence Polarization; tau K18 P301L (four-repeat tau fragment) Alexa594 fluorescence, heparin fibrillization; Potency, µM (series often up to 57.7 µM); 280,000 compounds, 0.93% hits; AID 1463, 2008; further: nearly all actives have a fitted effect of over 55% in size
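Human K18 P301L tau (15 uM unlabeled plus 0.24 uM Alexa 594-labeled, final) in 100 mM sodium acetate pH 7 was mixed with compound and 20 uM heparin and incubated 6 hr at 37 C.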
Tau FP inhib: qHTS for Inhibitors of Tau Fibril Formation, Fluorescence Polarization; Microtubule-associated protein tau (Homo sapiens), P10636; K18 P301L tau heparin fibrillization, Alexa594 FP, 6 h; Potency, µM (series often up to 57.7 µM), most hits filed as inhibitors; 280,000 compounds, 0.39% hits; AID 1468, 2008; further: nearly all actives have a fitted effect of over 55% in size
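Quantitative HTS format: compounds meet 15 uM recombinant K18 P301L tau and Alexa 594-tau tracer in 100 mM sodium acetate pH 7; 20 uM heparin triggers fibrillization at 37 C over 6 hr; FP gives the signal.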
CBFb-RUNX1 inh: qHTS Assay for Compounds Blocking the Interaction Between CBF-beta and RUNX1 for the Treatment of Acute Myeloid Leukemia; Runt-related transcription factor 1 (Homo sapiens) + Core-binding factor subunit beta …; AlphaScreen CBFb-His/RUNX1-biotin binding, biochemical; Potency, µM (highest dose often 59.8 µM), usual class: inhibitors; 230,000 tested, under 10 active; AID 1477, 2009
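Room-temperature protein-protein interaction test with 30 nM each of His-tagged CBF-beta and biotinylated RUNX1, 15 min with compound, then 90 min with nickel plus streptavidin beads. Signal read in AlphaScreen mode.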
JMJD2E inh: qHTS Assay for Inhibitors of Human Jumonji Domain Containing 2E (JMJD2E) | 230,000 compounds, 1.6% hits | Potency, µM (top dose mostly 57.1 µM), most hits filed as inhibitors | JMJD2E catalytic domain, FDH-coupled NADH fluorescence (FDH is formaldehyde dehydrogenase) | Lysine-specific demethylase 4E (Homo sapiens), B2RXH2 | AID 2147, 2009; active means well fitted inhibition curve with a large enough effect, not every such curve was filed as active; inconclusive means small, poorly fitted or top-dose-only effect, or another doubt; inactive means no such curve, though single readings can be large or run the other way; further: nearly all actives have a fitted effect of over 50% in size
Target sequence (B2RXH2 1-337 limits assumed): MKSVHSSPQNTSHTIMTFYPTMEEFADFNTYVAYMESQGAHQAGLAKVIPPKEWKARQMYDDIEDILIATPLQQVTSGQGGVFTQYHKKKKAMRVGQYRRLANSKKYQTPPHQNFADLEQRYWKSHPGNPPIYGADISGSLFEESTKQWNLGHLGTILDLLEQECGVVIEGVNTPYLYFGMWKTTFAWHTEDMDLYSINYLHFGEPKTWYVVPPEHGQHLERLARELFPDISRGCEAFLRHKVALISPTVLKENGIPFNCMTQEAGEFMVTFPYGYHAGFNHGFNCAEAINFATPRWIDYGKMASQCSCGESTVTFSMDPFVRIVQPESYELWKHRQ
LMNA splice mod: qHTS Assay for Modulators of Lamin A Splicing; HeLa LMNA splicing GFP/RFP minigene ratio, 48 h; Potency, µM (highest dose often 46.1 µM), actives largely listed as inhibitors; 200,000 compounds, 0.01% hits; AID 1487, 2009; active means well fitted inhibition curve with a large enough effect in the signal ratio, with a control signal flat, not every such curve was filed as active; inconclusive means small, poorly fitted or top-dose-only effect, or effect the other way, or a change in a side signal; the % refers to the signal ratio
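Read-out is the ratio of GFP to DsRed2 object intensity, acquired by 488 nm laser-scanning cytometry on HeLa lamin A-EGFP minigene reporter cells. Compound incubation 48 hrs at 37 °C in Opti-MEM with 2% FBS; DMSO 0.5% final.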
A number is an active result; [ ] = remark or other dose. Sampled rows, rich in hits. Any-hit rate of the full collection: about 3.2%. Unless noted, the call rests on the fitted dose curve; in most records, active means well fitted curve in the direction sought with a large enough effect; inconclusive means small, poorly fitted or top-dose-only effect, or another doubt; inactive means no such curve, though single readings can be large; an effect the other way counts as inactive or inconclusive.

`CCN(CC)CCOC(=O)c1ccc(NC(=O)c2cn(-c3ccccc3)nc2-c2cccs2)cc1` gave Tau ThT inhib inactive, Tau fluor counter 8.9µM[quencher], Tau FP inhib 11µM, CBFb-RUNX1 inh inactive, JMJD2E inh inconclusive and LMNA splice mod inconclusive.
Screening O=C(N/N=C/c1cccc(OCc2ccccc2)c1)c1cccs1 returned Tau ThT inhib inconclusive, Tau fluor counter 25.1µM[quencher], Tau FP inhib inconclusive, CBFb-RUNX1 inh inactive, JMJD2E inh inactive and LMNA splice mod inconclusive.
Cc1ccsc1/C=N/N=C1\C(=O)Nc2ccccc21 was read as Tau ThT inhib 14µM, Tau fluor counter inconclusive, Tau FP inhib inactive, CBFb-RUNX1 inh inactive, JMJD2E inh inactive and LMNA splice mod inconclusive.
Screening O=C(Nc1ccc(N2CCOCC2)cc1)c1cc2ccccc2o1 returned Tau ThT inhib 5.6µM, Tau fluor counter inactive, Tau FP inhib inactive, CBFb-RUNX1 inh inactive, JMJD2E inh inconclusive and LMNA splice mod inconclusive.
For Cc1ccc(NCCC(=O)c2cccc([N+](=O)[O-])c2)c(C)c1 the results were Tau ThT inhib inconclusive, Tau fluor counter 16µM[quencher], Tau FP inhib inconclusive, CBFb-RUNX1 inh inconclusive, JMJD2E inh inactive and LMNA splice mod inconclusive.
O=C(O)CSc1cc(C(=O)c2ccccc2O)cn2c(=O)c3c(-c4ccccc4)csc3nc12 was read as Tau ThT inhib 25µM, Tau fluor counter inactive, Tau FP inhib inactive, CBFb-RUNX1 inh inconclusive, JMJD2E inh inactive and LMNA splice mod inconclusive.
CC(C)c1ccc2c(c1)C1(NN=C(c3ccccc3)S1)C(=O)N2 (centres undefined) was read as Tau ThT inhib 25.1µM, Tau fluor counter inconclusive, Tau FP inhib inactive, CBFb-RUNX1 inh inactive, JMJD2E inh inactive and LMNA splice mod inconclusive.
`Fc1cc(Br)ccc1Nc1c2c(nc3nc(-c4cccs4)nn13)CCCC2` gave Tau ThT inhib inactive, Tau fluor counter inactive, Tau FP inhib inactive and LMNA splice mod inconclusive.
`CCOC(=O)c1c(C)n(-c2ccccc2)c2ccc(OC(=O)c3ccccc3)cc12` gave Tau ThT inhib inactive, Tau fluor counter inactive and Tau FP inhib inactive.
COCCNC(=O)c1c(N)sc2c1CCCC2 was read as Tau ThT inhib 28µM, Tau fluor counter inactive, Tau FP inhib inconclusive, CBFb-RUNX1 inh inactive, JMJD2E inh inconclusive and LMNA splice mod inactive.
For COCCn1c(=NC(=O)c2ccc3c(c2)OCCO3)sc2cc(C(=O)OC)ccc21 the results were Tau ThT inhib inactive, Tau fluor counter inactive, Tau FP inhib inactive and LMNA splice mod inactive.
CC(=O)N(O)C/C=C/c1cccc(Oc2ccccc2)c1 was read as CBFb-RUNX1 inh inactive.
For COc1ccc2c(c1)cc(CNc1ccc(OC)c(OC)c1)c(=O)n2CC(=O)Nc1ccccc1C the results were Tau ThT inhib inconclusive, Tau fluor counter inconclusive and Tau FP inhib inactive.
`CN(C)Cc1cc(C(C)(C)C)cc(C(C)(C)C)c1O` gave Tau ThT inhib inactive, Tau fluor counter inactive, Tau FP inhib inactive, CBFb-RUNX1 inh inactive and JMJD2E inh inactive.
`COc1ccc(Nc2ncc(C(=O)Nc3cc(Cl)c(OC)cc3OC)c3ccccc23)cc1` gave Tau ThT inhib inactive, Tau fluor counter inconclusive and Tau FP inhib inconclusive.
Screening CCC(C)c1ccc(C2C3=C(Nc4nc(N)[nH]c(=O)c42)c2ccccc2C3=O)cc1 (centres undefined) returned Tau ThT inhib inconclusive, Tau fluor counter inconclusive, Tau FP inhib inactive, CBFb-RUNX1 inh inconclusive, JMJD2E inh inactive and LMNA splice mod inconclusive.
`O=C1C2=CC[C@H]3C(=O)N(C4CCCCC4)C(=O)[C@@H]3[C@@H]2[C@H](O)[C@@H]2O[C@H]12` gave Tau ThT inhib inconclusive, Tau fluor counter inactive[11.6 µM], Tau FP inhib inconclusive and CBFb-RUNX1 inh inactive[13.1 µM].
`CCOC(=O)CC1=C(C(=O)OCC)C(c2ccc(C)o2)C(C#N)=C(N)O1` (centres undefined) gave Tau ThT inhib inactive, Tau fluor counter inactive, Tau FP inhib inactive, CBFb-RUNX1 inh inactive, JMJD2E inh inactive and LMNA splice mod inactive.
Screening CCN(CC)c1ccc(/C=N/NC(=O)c2ccccn2)cc1 returned Tau ThT inhib 10µM, Tau fluor counter inactive, Tau FP inhib inactive, CBFb-RUNX1 inh inactive and JMJD2E inh inactive.
For CCCn1c(=O)n(-c2ccccc2Cl)c(=O)c2sc3ccccc3c21 the results were Tau ThT inhib inactive, Tau fluor counter inactive and Tau FP inhib inactive.
CCc1ccc(C(=O)CC2(O)C(=O)N(CCc3ccccc3)c3ccc(Cl)cc32)cc1 (centres undefined) was read as Tau ThT inhib inactive, Tau fluor counter inactive and Tau FP inhib inactive.
For Oc1cccc(/C=N/NC(=S)Nc2cccnc2)c1O the results were Tau ThT inhib inactive, Tau fluor counter inactive, Tau FP inhib inactive, JMJD2E inh 22µM and LMNA splice mod inconclusive.
`COc1ccc(Nc2nc(-c3cccs3)cs2)cc1` gave Tau ThT inhib inconclusive, Tau fluor counter inconclusive, Tau FP inhib inactive, CBFb-RUNX1 inh inactive, JMJD2E inh inactive and LMNA splice mod inactive.
Screening O=C(NN1C(=O)/C(=C/c2ccc(O)c([N+](=O)[O-])c2)SC1=S)c1ccccc1Cl returned Tau ThT inhib 3.98µM, Tau fluor counter inconclusive, Tau FP inhib inactive, CBFb-RUNX1 inh inconclusive and JMJD2E inh inactive.
Screening COc1ccc(-c2cc(C(F)(F)F)nc(SCCC(=O)Nc3cccc(O)c3)n2)cc1 returned Tau ThT inhib inactive, Tau fluor counter inconclusive and Tau FP inhib 14µM.
`N#C/C(=C/c1ccc(-c2ccc(S(N)(=O)=O)cc2)o1)c1nc2ccccc2s1` gave Tau ThT inhib 11.2µM, Tau fluor counter inconclusive, Tau FP inhib inactive, CBFb-RUNX1 inh inactive, JMJD2E inh inactive and LMNA splice mod inconclusive.
O=C(/C=C/c1ccco1)N1CCN(c2ccccc2)CC1 was read as Tau ThT inhib inactive, Tau fluor counter inactive, Tau FP inhib inactive, CBFb-RUNX1 inh inactive, JMJD2E inh inactive and LMNA splice mod inconclusive.
`COc1cccc(N2CCN(C(=O)c3c4c(nc5ccccc35)C(=O)N(C3CCCCC3)C4)CC2)c1` gave Tau ThT inhib inactive, Tau fluor counter inactive, Tau FP inhib inactive and LMNA splice mod inactive.
O=C1CC(N(CCc2ccccc2)C(=S)Nc2ccccc2)C(=O)N1c1ccc(Br)cc1 (centres undefined) was read as Tau ThT inhib inconclusive, Tau fluor counter inconclusive, Tau FP inhib 7.9µM, CBFb-RUNX1 inh inactive, JMJD2E inh inactive and LMNA splice mod inconclusive.

From PubChem BioAssay
